nsP2pro primary – Primary qHTS for inhibitors of NSP2Pro chikungunya virus (CHIKV); FRET peptide cleavage, nsP2pro, fluorescence 1 h; hit rate 1.1% among 31,000; Polyprotein P1234 (Chikungunya virus (strain S27-African prototype)), Q8JUX6; AID 1964107, 2024; Potency, µM (doses to about 24.9 µM), without a hit: at the highest dose activity change, negative = inhibition, most hits filed as inhibitors; also: nearly all actives have a fitted effect of over 60% in size
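Recombinant nsP2pro (150 nM) was preincubated with compound 15 min at room temperature in 10 mM Tris-HCl pH 8.0, 0.01% Tween 20. Peptide 2 FRET substrate (2.5 uM) was then added and fluorescence read after 1 h. Seven-point series, up to 25 uM.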
nsP2 cell sec – Secondary cell base assay for inhibitors of NSP2Pro Chikungunya virus (CHIKV) | shares compounds with nsP2pro primary | cell-based CHIKV nsP2 protease reporter assay | Potency, µM (highest dose often 51.1 µM), inactives show top-dose activity change, negative = inhibition, usual class: inhibitors | hit rate 10% among 450; also: nearly all actives have a fitted effect of over 70% in size
CHIKV NSP2 FL – Selectivity profile for inhibitors of NSP2Pro chikungunya virus (CHIKV): Full length NSP2 enzyme counterscreen (CHIKV-NSP2); shares compounds with nsP2pro primary; Full-length CHIKV NSP2 protease enzymatic counterscreen; Potency, µM (top dose mostly 50.7 µM), without a hit: at the highest dose activity change, negative = inhibition, actives largely listed as inhibitors; hit rate 39% among 410; AID 1964101, 2024; also: nearly all actives have a fitted effect of over 65% in size
Furin counterscr – Selectivity profile for inhibitors of NSP2Pro chikungunya virus (CHIKV): Human furin counterscreen | shares compounds with nsP2pro primary | Recombinant human furin enzymatic counterscreen, fluorogenic substrate | Potency, µM (titrated, usually from 50.6 µM), for inactives: at the top dose activity change, negative = inhibition, most hits filed as inhibitors | hit rate 6% among 410 | AID 1964102, 2024
NS23 peptide cs – Selectivity profile for inhibitors of NSP2Pro chikungunya virus (CHIKV): Endogenous NS2/3 peptide Counterscreen; Potency, µM (series often up to 51 µM), for inactives: at the top dose activity change, negative = inhibition, actives largely listed as inhibitors; Purified CHIKV nsP2 protease, endogenous NS2/3 peptide cleavage; hit rate 34% among 410; shares compounds with nsP2pro primary; also: nearly all actives have a fitted effect of over 55% in size
Papain cs – Selectivity profile for inhibitors of NSP2Pro chikungunya virus (CHIKV): Papain Counterscreen; shares compounds with nsP2pro primary; purified papain protease activity, enzymatic inhibition; Potency, µM (series often up to 51 µM), inactives show at the top dose activity change, negative = inhibition, usual class: inhibitors; hit rate 5% among 410; AID 1964104, 2024
nsP2pro conf qHTS – Confirmatory qHTS for inhibitors of NSP2Pro chikungunya virus (CHIKV) | CHIKV nsP2 protease enzymatic activity, qHTS | shares compounds with nsP2pro primary | hit rate 43% among 410 | AID 1964105, 2024 | Potency, µM (top dose mostly 25.5 µM), without a hit: top-dose activity change, negative = inhibition, most hits filed as inhibitors; also: nearly all actives have a fitted effect of over 75% in size
HCV NS3 4A cs – Selectivity profile for inhibitors of NSP2Pro chikungunya virus (CHIKV): NS34A-HCV Counterscreen; shares compounds with nsP2pro primary; HCV NS3/4A protease biochemical counterscreen; Potency, µM (series often up to 50.9 µM), usual class: inhibitors; hit rate 20% among 410; also: nearly all actives have a fitted effect of over 55% in size
* marks the source's active call; other numbers are inactive results; [ ] = remark or other dose. Only a selection was taken, and hits are over-represented in it overall. Calls follow the shape of the full dose curve. % is scaled to controls: 0 for no effect and ±100 for the full control effect; potency is read from the fitted curve at half-maximal effect.

C/C=C/C=C/C(=O)OC1CC/C=C/C(O)C(O)C(CCC)OC1=O (stereo not drawn) was read as nsP2pro primary inconclusive, nsP2 cell sec -1%[33.5 µM], CHIKV NSP2 FL -2%[33.5 µM], Furin counterscr -3%[33.5 µM], NS23 peptide cs -5%[33.5 µM], Papain cs inconclusive, nsP2pro conf qHTS -20%[16.7 µM] and HCV NS3 4A cs inactive.
For CC(NC(=O)CCNS(=O)(=O)c1cccc2nsnc12)c1ccccc1 (stereo not drawn) the results were nsP2pro primary -12%.
`OCC(CO)N[C@H]1C[C@](O)(CO)[C@@H](O)[C@H](O)[C@H]1O` gave nsP2pro primary -5%.
`O=C(c1ccccc1)N1CC2(CCCN2Cc2cccnc2)Cc2ccccc21` (stereo not drawn) gave nsP2pro primary -23%.
`Cc1nc(N2CCN(C(=O)C(C)Oc3ccccc3)CC2)cc(C(F)(F)F)n1` (stereo not drawn) gave nsP2pro primary 3%.
Screening C/C(=C1\CCOC(=O)S1)N(C=O)Cc1cnc(C)nc1N returned nsP2pro primary 5%.
For Cc1c(Cl)cccc1NC(=O)Cn1c(CCC(=O)O)ccc1-c1cccs1 the results were nsP2pro primary 6%.
CCC(CC)c1cc([C@H]2CN3CC[C@H]2C[C@@H]3CNC2CCN(C)CC2)nc(-c2ccncc2)n1 was read as nsP2pro primary 5%.
For C=CC(C)(CCC=C(C)C)O[C@@H]1O[C@H](CO)[C@@H](O)[C@H](O)[C@H]1O (stereo partly drawn) the results were nsP2pro primary 10%.
CCCS(=O)(=O)Nc1ccc(=O)n2c1[C@@H]1C[C@@H](CN(C(=O)c3ccc(OC)cc3)C1)C2 was read as nsP2pro primary -9%.
COC(=O)CSc1ncc2c(n1)-c1ccccc1N(Cc1cccc(F)c1)S2(=O)=O was read as nsP2pro primary -15%.
For O=C(CCCCC1CCCCC1)N1CCC(c2cnc[nH]2)CC1 the results were nsP2pro primary 28%.
Cc1cc(C)cc(C(=O)Nc2cc(C(F)(F)F)ccc2N2CCN(c3ccccc3)CC2)c1 was read as nsP2pro primary -17%.
Screening Clc1ccc(N2C[C@H]3CC[C@@H](C2)N3)nn1 returned nsP2pro primary 5µM*, nsP2 cell sec 1%, CHIKV NSP2 FL 4.1µM*, Furin counterscr inconclusive, NS23 peptide cs 15µM*, Papain cs inconclusive, nsP2pro conf qHTS 3.6µM* and HCV NS3 4A cs inactive.
`COc1cc(OC)cc(-n2c(=O)c3sccc3n(Cc3c(C)cc(C)cc3C)c2=O)c1` gave nsP2pro primary -4%.
For O=C(NCc1cccnc1)c1cc(CN2CCC(Cc3ccccc3)CC2)on1 the results were nsP2pro primary inactive.
For O=S(=O)(c1ccc(-c2cnc(C3CC3)o2)cc1)N1CCN(c2ccccc2)CC1 the results were nsP2pro primary -16%.
Screening Cn1nnnc1SCC1=C(C(=O)O)N2C(=O)[C@H](NC(=O)C(O)c3ccccc3)C2SC1 (stereo partly drawn) returned nsP2pro primary -19%.
O=C1CCCC2=C1C1(CCSC1)N=C(Nc1nc3ccccc3o1)N2 (stereo not drawn) was read as nsP2pro primary 3%.
COc1cc(CNCc2ccccc2C)ccc1OCC(O)CN1CCC(O)CC1 (stereo not drawn) was read as nsP2pro primary 5%.
Screening CC1(C(=O)N2CCC(C3CCN(S(C)(=O)=O)CC3)C2)CCOCC1 (stereo not drawn) returned nsP2pro primary -6%.
For COC1OC(OC)C(O)(CCC2(C)C(C)CCC3(C)C2CC(O)C(O)C32CO2)C1O (stereo not drawn) the results were nsP2pro primary 2%[10 µM].
For OCCN1CCN(CCCN2c3ccccc3C=Cc3ccccc32)CC1 the results were nsP2pro primary 8.8µM*, nsP2 cell sec -2%, CHIKV NSP2 FL inconclusive, Furin counterscr -8%, NS23 peptide cs -4%, Papain cs 2%, nsP2pro conf qHTS 0% and HCV NS3 4A cs inactive.
Cc1ccc(OCC(=O)N(Cc2sccc2C)C2CCS(=O)(=O)C2)cc1 (stereo not drawn) was read as nsP2pro primary -17%.
Screening O=C1Cc2cc(C(=O)c3ccco3)ccc2N1 returned nsP2pro primary inactive.
`CNc1nc2c(s1)C(c1ccccc1F)CC(=O)N2` (stereo not drawn) gave nsP2pro primary 1.6µM*, nsP2 cell sec 8%, CHIKV NSP2 FL 3.3µM*, Furin counterscr -9%, NS23 peptide cs 4.6µM*, Papain cs 14%, nsP2pro conf qHTS 2.8µM* and HCV NS3 4A cs inconclusive.
`CCC1CCCCN1C(=O)c1nn(-c2ccc(OC)cc2)c(=O)c2c1c1ccccc1n2C` (stereo not drawn) gave nsP2pro primary -15%.
Screening COc1ccc(NC(=O)Cn2c(=O)n(CCCC(=O)NCc3ccccc3Cl)c(=O)c3ccccc32)c(OC)c1 returned nsP2pro primary -23%.
Screening O=C(NCc1ccc(F)cc1)c1nnc(Cc2cccc(F)c2)o1 returned nsP2pro primary -14%.
Screening Cn1nnnc1Sc1ncnc2scc(-c3cccc([N+](=O)[O-])c3)c12 returned nsP2pro primary inactive.
COc1ccc(S(=O)(=O)ON=C2C=C(C)C(=O)C(C)=C2)cc1 was read as nsP2pro primary inconclusive, nsP2 cell sec 2.2µM*, CHIKV NSP2 FL inconclusive, Furin counterscr -11%, NS23 peptide cs 6.5µM*, Papain cs 9.2µM*, nsP2pro conf qHTS inconclusive and HCV NS3 4A cs inactive.
